Laboratory results: PubChem BioAssay AID504339 (National Center for Advancing Translational Sciences (NCATS), 2011)
Where “and” joins values, the source holds several entries; their conditions need not be identical. Equal entries are not always repeated. The campaign covered roughly 390,000 compounds. About 17,000 (4.4%) were called active. About 8% were inconclusive and are not listed. This is one part of a sample in which actives are shown more often than they occur. The call rests on the fitted dose curve; in most records, active means well fitted inhibition curve with a large enough effect; inconclusive means small, poorly fitted or top-dose-only effect; inactive means no such curve, though single readings can be large or run the other way.

Each molecule was assayed against Lysine-specific demethylase 4A (Homo sapiens) (UniProt O75164) (assay: qHTS Assay for Inhibitors of JMJD2A-Tudor Domain). Settings: AlphaScreen JMJD2A-Tudor / H3K4me3 peptide binding; series mostly up to 114 µM; activity change, negative = inhibition: at the top concentration.
Chain of Lysine-specific demethylase 4A (Homo sapiens) (O75164 whole entry, looked up, the tested form may be a part): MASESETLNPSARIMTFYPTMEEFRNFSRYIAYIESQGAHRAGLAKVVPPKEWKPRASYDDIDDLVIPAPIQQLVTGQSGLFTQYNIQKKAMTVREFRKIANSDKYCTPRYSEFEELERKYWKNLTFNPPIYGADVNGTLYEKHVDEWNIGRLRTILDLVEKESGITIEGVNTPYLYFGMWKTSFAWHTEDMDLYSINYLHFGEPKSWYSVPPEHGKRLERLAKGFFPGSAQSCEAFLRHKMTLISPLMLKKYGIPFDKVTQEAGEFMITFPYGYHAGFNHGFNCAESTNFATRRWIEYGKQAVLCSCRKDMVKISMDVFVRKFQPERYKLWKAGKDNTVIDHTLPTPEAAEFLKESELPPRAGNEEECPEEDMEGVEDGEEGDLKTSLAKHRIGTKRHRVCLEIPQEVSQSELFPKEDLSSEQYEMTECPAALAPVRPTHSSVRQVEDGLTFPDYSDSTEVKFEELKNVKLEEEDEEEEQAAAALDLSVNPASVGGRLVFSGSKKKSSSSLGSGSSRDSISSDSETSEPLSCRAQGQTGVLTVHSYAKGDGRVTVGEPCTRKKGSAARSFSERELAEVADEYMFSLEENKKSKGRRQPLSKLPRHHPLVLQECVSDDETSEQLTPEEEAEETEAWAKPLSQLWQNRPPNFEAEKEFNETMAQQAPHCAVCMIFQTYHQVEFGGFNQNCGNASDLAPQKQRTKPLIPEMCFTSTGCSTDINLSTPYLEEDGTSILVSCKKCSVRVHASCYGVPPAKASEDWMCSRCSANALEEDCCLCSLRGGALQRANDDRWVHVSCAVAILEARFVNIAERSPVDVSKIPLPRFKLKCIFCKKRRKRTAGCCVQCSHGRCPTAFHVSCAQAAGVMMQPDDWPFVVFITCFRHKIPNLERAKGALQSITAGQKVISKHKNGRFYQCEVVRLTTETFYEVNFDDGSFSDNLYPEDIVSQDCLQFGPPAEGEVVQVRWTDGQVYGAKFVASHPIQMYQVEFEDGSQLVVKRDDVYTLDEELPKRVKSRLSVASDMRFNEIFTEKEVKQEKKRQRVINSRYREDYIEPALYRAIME
Further: nearly all actives have a fitted effect of over 50% in size.
On the % scale 0 is the no-effect control and ±100 the full control effect; potency means the concentration at half of the fitted maximal effect.

Row | Compound | activity change, negative = inhibition | Potency
1 | CC(CCCc1ccccc1)NC(=O)c1nn(-c2ccc(Cl)cc2)nc1CO (stereo not drawn) | -3.77% (inactive) | 
2 | Cc1ccc2oc(C(=O)Nc3ccc(S(=O)(=O)N4CCCCCC4)cc3)cc(=O)c2c1 | -14.2% (inactive) | 
3 | CCOc1cccc(CC(=O)N2CCc3c([nH]c4ccccc34)C2c2ccc(OC)cc2)c1OCC (stereo not drawn) | -31.5% (inactive) | 
4 | CCOC(=O)c1c(NC(=O)CCl)sc(C(=O)N(CC)CC)c1C | -2.65% (inactive) | 
5 | Cc1cc(C)n2nc(SCC(N)=O)nc2n1 | -32.6% (inactive) | 
6 | Cc1nnc(SCC2=C(C(=O)O)N3C(=O)C(NC(=O)Cn4nc(C)c(Cl)c4C)C3SC2)s1 (stereo not drawn) | -6.9% (inactive) | 
7 | CN(Cc1ccccc1)C(=O)c1cn(C)c2ccc(S(=O)(=O)N(C)C3CCCCC3)cc2c1=O | 1.67% (inactive) | 
8 | NC(=O)c1c(Nc2nc3c(F)cccc3s2)sc2c1CCCC2 | -32.5% (inactive) | 
9 | COc1ccc(OCCCCN2CCC(C)CC2)cc1 |  | 20 µM (active)
10 | CCN(c1ccccc1)S(=O)(=O)c1ccc(NC(=O)C(C)(C)C)cc1 | -16% (inactive) | 
11 | Cc1ccc(N(CC(=O)NCC(C)c2ccccc2)S(=O)(=O)N(C)C)cc1 (stereo not drawn) | -10% (inactive) | 
12 | Cc1ccc(-c2ccc(CCC(=O)O)n2-c2ccc(C(N)=O)cc2)cc1 | -22.9% (inactive) | 
13 | CCOc1ccccc1NC(=O)Cn1c(=O)n(Cc2ccccc2)c(=O)c2c(C)c(C(=O)N(C)C)sc21 | -12.3% (inactive) | 
14 | COc1cccc(CNC(=O)c2cc(=O)[nH]c3ccc(S(=O)(=O)N4CCCCC4)cc23)c1 | 0.683% (inactive) | 
15 | CC1CCN(S(=O)(=O)c2ccc3c(c2)N(CC(=O)NCCc2ccccc2)C(=O)CO3)CC1 | -19.4% (inactive) | 
16 | CN(C)c1ccc(C(CNC(=O)c2ccc(F)cc2)c2c[nH]c3ccccc23)cc1 (stereo not drawn) |  | 25.1 µM (active)
17 | O=C(CN1C(=O)/C(=C/c2ccccc2F)Sc2ccccc21)NCc1cccnc1 |  | 89.1 µM (active)
18 | Cc1ccc(NC(=O)Cn2nnc3sc4c(c3c2=O)CCC(C)C4)cc1 (stereo not drawn) | -12.8% (inactive) | 
19 | O=C(NCc1ccc2c(c1)CCN2C(=O)c1ccccc1)c1ccccc1 | -5% (inactive) | 
20 | Cc1cccc(NC(=O)CN(c2ccc(C(C)C)cc2)S(=O)(=O)c2c(C)nn(C)c2C)c1C | -11.3% (inactive) | 
21 | CC(=O)c1ccc(NC(=O)COc2ccccc2-c2nc(-c3ccccc3)no2)cc1 | -25.5% (inactive) | 
22 | COc1ccc(CC(=O)NCC(=O)N/N=C/c2cc(Br)ccc2OC)cc1 | -17.2% (inactive) | 
23 | COc1ccc(CCNC(=O)c2nn(C)c3c2CSc2ccccc2-3)cc1OC | -6.95% (inactive) | 
24 | COCCNC(=O)c1ccc2c(c1)N(Cc1cccc(Cl)c1)C(=O)c1ccccc1S2(=O)=O | -12.5% (inactive) | 
25 | COC(=O)c1ccc(C2C(C(=O)Nc3ccccc3)=C(C)Nc3nc4ccccc4n32)cc1 (stereo not drawn) | -17.2% (inactive) | 

Row | Compound | activity change, negative = inhibition | Potency
26 | O=C(COc1ccccc1)Nc1ccc(F)cc1 | 2.1% (inactive) | 
27 | C/C=C/c1ccc(OCC(=O)NNC(=O)CN(C)S(=O)(=O)c2ccc(C)cc2)c(OC)c1 | -24.8% (inactive) | 
28 | COc1cc(N2C(=O)CSC2=S)cc(OC)c1OC | -5.37% (inactive) | 
29 | CCn1c(/C=C/c2ccc([N+](=O)[O-])o2)nc2ccccc2c1=O | -16.8% [at 57.1 µM] (inactive) | 
30 | Cc1c(C)n2c(SCC(=O)NC3CCCC3)nnc2[nH]c1=O |  | 14.1 µM (active)
31 | CCc1ccc(S(=O)(=O)n2ccnc2)cc1 | -16.2% (inactive) | 
32 | CC1(C)Cc2c(sc(NC(=O)C(=O)N3CCOCC3)c2C#N)CO1 |  | 14.1 µM (active)
33 | Cc1cc(C)cc(NC(=O)CSc2nc3nccnc3c(=O)n2CCc2c[nH]c3ccccc23)c1 | -13.2% (inactive) | 
34 | O=C(Cn1cnc2c(OCc3ccccc3)ncnc21)NCc1nc2ccccc2[nH]1 |  | 56.2 µM (active)
35 | CCCn1c(NC(=O)C23CC4CC(CC(O)(C4)C2)C3)nc2ccccc21 | -14.9% (inactive) | 
36 | CCCN1CCN(CCCNC(=O)Cn2nc(CC)n3c(cc4occc43)c2=O)CC1 | -16.1% (inactive) | 
37 | CCOC(=O)C1(CCOc2ccccc2)CCN(Cc2cc(OC)cc(OC)c2)CC1 | -11.6% (inactive) | 
38 | C[n+]1ccc(C(=O)NCc2ccccc2)cc1 | 7.97% (inactive) | 
39 | N#C/C(=C(\O)CCl)c1nnc2n1CCCCC2 |  | 35.5 µM (active)
40 | CCOC(=O)c1sc(NC(=O)CSc2nc(C)cc(C(F)(F)F)n2)c(C#N)c1C |  | 50.1 µM (active)
41 | CN1/C(=c2/s/c(=C3/C(=O)N(c4ccccc4)NC3=Nc3ccccc3)n(C)c2=O)C(C)(C)c2ccccc21 |  | 28.2 µM (active)
42 | COc1ccccc1-c1cc(C(=O)N2CCCCC2)no1 | -6.94% (inactive) | 
43 | COCCNC(=O)c1cc(-c2cccc(Cl)c2)on1 | -21.2% (inactive) | 
44 | CCOc1cc2[nH]c(=O)n(Cc3ccc(C(=O)NCCCN4CCCC4=O)cc3)c(=O)c2cc1OCC | -12.8% (inactive) | 
45 | CCOc1ccc(CN2CCCN(C)CC2)cc1 |  | 3.55 µM (active)
46 | O=c1[nH]c2ccccc2n2c(-c3ccccc3)nnc12 |  | 7.94 µM (active) and 5.62 µM (active)
47 | O=C(CSc1nccn1Cc1ccc(F)cc1)NCc1ccccc1 | -8.06% (inactive) | 
48 | CN(c1ccccc1)S(=O)(=O)c1ccc2[nH]c(=O)[nH]c2c1 | -18.4% (inactive) | 
49 | O=C(O)CSc1nnc(-c2ccc3c(c2)OCO3)n1-c1ccccc1 | -4.9% (inactive) | 
50 | COc1ccc(OCc2ccc(-c3nc(C#N)c(N4CCN(c5ccccc5)CC4)o3)o2)cc1 | -25.8% (inactive) | 

Row | Compound | activity change, negative = inhibition | Potency
51 | CCc1ccc(Sc2cc(C(=O)NCCCOC(C)C)c3ccccc3n2)cc1 | 15.6% (inactive) | 
52 | CCCn1c2ccccc2c2cnn(CC(=O)N(CC)c3cc(C)ccc3C)c(=O)c21 | -20.1% (inactive) | 
53 | Cc1ccc(S(=O)(=O)N2CCOCC2)cc1C(=O)Nc1ccccc1N1CCCC1 | -24.7% (inactive) | 
54 | CC(=O)N1CCCc2cc(S(=O)(=O)N3CCC(C(=O)NC4CCCCC4)CC3)ccc21 | -7.74% (inactive) | 
55 | CCN(c1ncnc2c1cnn2-c1ccc(C)cc1)C1CCCCC1 | 13.1% (inactive) | 
56 | Cc1ccc(CN2CCC(CNC(=O)c3cnn(-c4ccc(C)cc4)c3C3CCN(C(=O)OC(C)(C)C)CC3)CC2)cc1 | -28.8% (inactive) | 
57 | COc1ccccc1C(=O)N1CCN=C1SCc1cccnc1 | 0.331% (inactive) | 
58 | O=C(C1CCC1)N1CCN(c2ccccc2)CC1 | 3.47% (inactive) | 
59 | COc1ccccc1-c1cc2nc(C)c(CCC(=O)O)c(C)n2n1 | 1.33% (inactive) | 
60 | CC1CN(CCOc2ccccc2[N+](=O)[O-])CC(C)O1 (stereo not drawn) |  | 22.4 µM (active)
61 | COc1ccc(C(=O)NNC(=O)c2cc(C)[nH]n2)cc1 | -4.35% (inactive) | 
62 | CCC(=C/c1sc2ccc3ccccc3c2[n+]1C)/C=C1\Sc2ccc3ccccc3c2N1C |  | 50.1 µM (active)
63 | O=C(CSc1nc2nccnc2c(=O)n1CCc1c[nH]c2ccccc12)Nc1ccccc1F | -7.57% (inactive) | 
64 | O=C1CSC(=S)N1c1ccc(O)cc1 | -1.99% (inactive) | 
65 | O=c1cc(CO)oc(C(Nc2cccc([N+](=O)[O-])c2)c2ccccn2)c1O (stereo not drawn) |  | 50.1 µM (active)
66 | CCOc1ccc(C(=O)c2cn(Cc3ccc(F)cc3)c3ccc(F)cc3c2=O)cc1 | -16.8% (inactive) | 
67 | CC(C)CNc1ncnc2c1nnn2C | -14.6% (inactive) | 
68 | C=CCOc1cccc(CNCc2cccnc2)c1 | -16.4% (inactive) | 
69 | COc1ccc(NC(=O)Cn2c(=O)n(Cc3ccc(C(=O)NCc4ccccc4Cl)cc3)c(=O)c3ccccc32)cc1 | -7.88% (inactive) | 
70 | Cc1cccn2c(=O)c3cc(C(=O)NC(C)c4ccccc4)c(=N)n(CCCO)c3nc12 (stereo not drawn) | -10% (inactive) | 
71 | Cc1cc(=O)n(C)c(=O)n1CCCNc1ccccc1 |  | 7.94 µM (active)
72 | Cc1ccc(NC(=O)COC(=O)CCc2nc3ccccc3n2-c2ccccc2)c(C)c1 | -1.43% (inactive) | 
73 | Cc1ccc(Cn2c(CNC(=O)Cc3cccc(C)c3)nc3cccnc32)cc1 | -3.23% (inactive) | 
74 | COc1cc(/C=C2/C(=O)NN(c3cccc(Cl)c3)C2=O)cc(Br)c1O |  | 44.7 µM (active)
75 | O=C(c1ccc(CSc2ccccc2)cc1)N1CCCCCC1 | -5.41% (inactive) | 

Row | Compound | activity change, negative = inhibition | Potency
76 | Cc1cc(OCC(=O)NC2CCN(C)CC2)ccc1[N+](=O)[O-] | -9.59% (inactive) | 
77 | Cc1nc2nc(SCC(=O)N(Cc3ccccc3)C(C)C)nn2c(C)c1Cc1ccccc1Cl | -9.9% (inactive) | 
78 | Cc1c(Cl)c([N+](=O)[O-])nn1Cc1ccc(C(=O)N/N=C\c2cc(Cl)ccc2O)o1 | -25.2% [at 57.1 µM] (inactive) | 
79 | CC(=O)Nc1ccc(NS(=O)(=O)c2ccc3c(c2)NC(=O)CC(=O)N3)cc1 | -12.2% (inactive) | 
80 | COc1ccc(CNc2nc(-c3ccc(Cl)cc3)nn2S(=O)(=O)c2ccc(C)cc2)cc1 | -7.22% (inactive) | 
81 | CC(C)c1ccc(NS(=O)(=O)c2ccc3[nH]cc(C(=O)NC4CCCC4)c(=O)c3c2)cc1 | -34% (inactive) | 
82 | COc1ccc(-c2nc(SCC(=O)N3CCCCC3C)n[nH]2)cc1 (stereo not drawn) | -1.3% (inactive) | 
83 | COc1ccc(Nc2ncc(C(=O)Nc3cc(C)ccc3OC)c3ccccc23)cc1 | 0.341% (inactive) | 
84 | CCOC(=O)C1CCN(c2c(Nc3cc(C)cc(C)c3)c(=O)c2=O)CC1 | 1.41% (inactive) | 
85 | CC1=C(C(=O)Nc2ccccc2)C(c2ccc(C)cc2)n2nc(SCc3ccccc3C)nc2N1 (stereo not drawn) | 4.11% (inactive) | 
86 | Cc1ccc(CNC(=O)c2cccnc2Cl)cc1 | -11.1% (inactive) | 
87 | Cn1c(-c2sccc2OCc2cccc(C(F)(F)F)c2)n[nH]c1=S | -12% [at 11.4 µM] (inactive) | 
88 | CCCSc1ncc(Cl)c(C(=O)Nc2sc3c(c2C(=O)NCCOC)CCCC3)n1 | -20.1% (inactive) | 
89 | COCCNC(=S)Nc1cc(S(=O)(=O)N2CCOCC2)ccc1N1CCCCC1 |  | 79.4 µM (active)
90 | CCn1c2ccccc2c2cc(NC(=O)COc3ccc(C)cc3C)ccc21 | -4.5% (inactive) | 
91 | CC(=O)Nc1ccc(S(=O)(=O)N2CCN(c3ccccc3)CC2)cc1 | -21.8% (inactive) | 
92 | Clc1c(OCCCn2ccnc2)ccc2ccccc12 |  | 56.2 µM (active)
93 | CCc1ccc(NC(=O)c2cc(S(=O)(=O)N3CCCC(C)C3)cn2C)cc1 (stereo not drawn) | 2.88% (inactive) | 
94 | S=c1[nH]nc(COc2ccccc2)n1-c1ccccc1 |  | 12.6 µM (active)
95 | Cc1cccc(N2CCN(C(=O)c3ccc(Nc4nc5ccccc5n5nnnc45)cc3)CC2)c1C | -9.59% (inactive) | 
96 | Cc1cc(/C=C(/C#N)C(=O)Nc2ccc(Cl)cc2)c(C)n1-c1cccnc1 | -11.6% (inactive) | 
97 | CSc1ncccc1C(=O)Nc1ccc(C)cn1 | -6.9% (inactive) | 
98 | S=c1[nH]nc(-c2cc(-c3ccccc3)n[nH]2)n1/N=C/c1c2ccccc2cc2ccccc12 |  | 39.8 µM (active)
